# Reference: PubChem BioAssay (NCATS)
# Inconclusive results are not listed. Entries that show only a call come without a potency. Calls of active or inactive are those of the source. Unless noted, calls follow the shape of the dose curve; as a rule, active = well fitted curve in the direction sought with a large enough effect; inconclusive = small, poorly fitted or top-dose-only effect, or another doubt; inactive = no such curve, though single readings can be large; an effect the other way counts as inactive or inconclusive.
# Experiments:
# [1] = P-glycoprotein substrates identified in KB-8-5-11 adenocarcinoma cell line, qHTS therapeutic library screen (AID 1346987); also: nearly all actives have a fitted effect of over 65% in size; also: potency is read from the fitted curve at half-maximal effect
# Outline: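 Steps: plate 500 KB-8-5-11 cells/well in DMEM + 10% FCS (colchicine removed); pin compounds in dose-response; incubate 72 h, 37 degree C, 5% CO2; add CellTiter-Glo, 5 min; read luminescence.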
# [2] = tested on: Zika virus NS2B-NS3 protease (unlinked complex); experiment: Primary screen GU Rhodamine qHTS for Zika virus inhibitors: Unlinked NS2B-NS3 protease assay (AID 1347159); also: nearly all actives have a fitted effect of over 60% in size
# Outline: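 Percent inhibition derives from the 15-min fluorescence change (ex 480, em 540 nm), normalized to no-enzyme and no-inhibitor wells. Reactions contained 25 nM NS2B-NS3 complex and 1.5 microM substrate in 10 mM Tris-HCl pH 8.0.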
# [3] = Primary qHTS for inhibitors of nuclear receptor binding SET domain protein 2 (NSD2) in an isogenic RCH-ACV NSD2 p.E1099K mutant (9B) (AID 1645876); also: nearly all actives have a fitted effect of over 70% in size; also: potency is read from the fitted curve at half-maximal effect
# [4] = Primary qHTS for inhibitors of nuclear receptor binding SET domain protein 2 (NSD2) in an RCH-ACV wild type WT cells (2C) (AID 1645877); also: nearly all actives have a fitted effect of over 70% in size; also: potency is read from the fitted curve at half-maximal effect
# HaCat [5] = experiment: Cytotoxic Profiling of Annotated Libraries Using Quantitative High-Throughput Screening (AID 1296008); conditions: Five cell lines viability, CellTiter-Glo ATP luminescence, 48-72 h; max response: stronger effect = lower value; also: nearly all actives have a fitted effect of over 60% in size; also: potency is read from the fitted curve at half-maximal effect
# Outline: (§1)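 Cytotoxicity was measured as CellTiter-Glo ATP luminescence, read after 10 min at room temperature. Compound treatment of the cells lasted 48 or 72 hr at 37 degrees Celsius in a qHTS format.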
# NIH3T3 [6] = experiment: as above; conditions: Five cell lines viability, CellTiter-Glo ATP luminescence, 48-72 h; max response: stronger effect = lower value
# Outline: as §1
# HACAT [7] = experiment: qHTS assay to identify novel small-molecules to repurpose for Merkel cell carcinoma treatment (AID 1296009); conditions: MCC and control cell lines, CellTiter-Glo viability, 72 h; at 44.8 µM (top of the series) unless noted; also: nearly all actives have a fitted effect of over 60% in size
# Outline: (§2)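 72 hr, 37 degree celsius; NPC 8-pt / MIPE 11-pt dose response; compound pinned in DMSO; CellTiter-Glo, 10 min RT, luminescence; normalized to no-cell and DMSO controls.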
# NIH3T3 [8] = experiment: as above; conditions: MCC and control cell lines, CellTiter-Glo viability, 72 h; at 44.8 µM (top of the series) unless noted
# Outline: as §2
# HeLa = experiment: Primary qHTS to identify gynecologic anti-cancer compounds using libraries of approved drugs and bioactive compounds (AID 1345084); conditions: Gynecologic cancer cell panel viability, ATPlite luminescence, 48 h; series mostly up to 57.5 µM; also: nearly all actives have a fitted effect of over 55% in size; also: potency is read from the fitted curve at half-maximal effect
# Outline: (§3)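 Cells, 1,000 per well, plated 16 h, then exposed 48 h at 37 C to compounds. Viability by ATPlite luminescence after 15 min at room temperature.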
# SKOV3 = experiment: as above; conditions: Gynecologic cancer cell panel viability, ATPlite luminescence, 48 h; series mostly up to 57.5 µM
# Outline: as §3
# [9] = target: Cytochrome P450 2D6 (Homo sapiens) (UniProt P10635); experiment: Cytochrome P450 family 2 subfamily D member 6 (CYP2D6) small molecule antagonists: luciferase biochemical (cell-free) qHTS assay (AID 1645840; active = well fitted curve in the direction sought with a large enough effect in the repeat runs; an effect the other way counts as inactive or inconclusive; also: nearly all actives have a fitted effect of over 55% in size; also: potency is read from the fitted curve at half-maximal effect)
# Outline: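 P450-Glo luminescent screen: recombinant CYP2D6 enzyme–proluciferin substrate mix preincubated with compound 10 min at room temperature, then NADPH regeneration added for 1 h at room temperature. Detection reagent added for 20 min; luciferin light read as relative luminescence units.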
# [10] = target: Cytochrome P450 2C9 (Homo sapiens) (UniProt P11712); experiment: Cytochrome P450 family 2 subfamily C member 9 (CYP2C9) small molecule antagonists: luciferase biochemical (cell-free) qHTS assay (AID 1645842; active = well fitted curve in the direction sought with a large enough effect in the repeat runs; an effect the other way counts as inactive or inconclusive; also: potency is read from the fitted curve at half-maximal effect; nearly all actives have a fitted effect of over 55% in size)
# Outline: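 Luminescence, after 20 min with luciferin detection reagent, reflected CYP2C9 turnover during a 1 h NADPH-driven reaction at 37C. Enzyme-substrate mix contained 0.4% bovine serum albumin and was preincubated with compound 10 min at room temperature.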
# [11] = target: Catechol O-methyltransferase (Homo sapiens) (UniProt P21964); experiment: Confirmatory Screen for Target Class Profiling of Small Molecule Inhibitors of Methyltransferases (AID 1745852); conditions: MTase-Glo luminescence, SAH detection, recombinant enzyme; measured here: COMT max response; stronger effect = lower value
# [12] = target: Guanidinoacetate N-methyltransferase (Homo sapiens) (UniProt Q14353); experiment: as above; conditions: activity change, negative = inhibition: at 57.3 µM (top of the series) unless noted
# [13] = target: Nicotinamide N-methyltransferase (Homo sapiens) (UniProt P40261); experiment: as above; conditions: MTase-Glo luminescence, SAH detection, recombinant enzyme; measured here: NNMT max response; stronger effect = lower value
# [14] = target: Phenylethanolamine N-methyltransferase (Homo sapiens) (UniProt P11086); experiment: as above; conditions: MTase-Glo luminescence, SAH detection, recombinant enzyme; measured here: PNMT max response; stronger effect = lower value
# [15] = P-glycoprotein substrates identified in KB-3-1 adenocarcinoma cell line, qHTS therapeutic library screen (AID 1346986); also: nearly all actives have a fitted effect of over 60% in size
# Outline: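 Cells seeded 500/well in DMEM/10% FCS; compounds pinned in dose-response; 72 h incubation; CellTiter-Glo added, 5 min, luminescence. KB-8-5-11 run ±tariquidar to test reversal of P-gp resistance.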
# Sequence of Cytochrome P450 2D6 (Homo sapiens) (P10635 whole entry, looked up): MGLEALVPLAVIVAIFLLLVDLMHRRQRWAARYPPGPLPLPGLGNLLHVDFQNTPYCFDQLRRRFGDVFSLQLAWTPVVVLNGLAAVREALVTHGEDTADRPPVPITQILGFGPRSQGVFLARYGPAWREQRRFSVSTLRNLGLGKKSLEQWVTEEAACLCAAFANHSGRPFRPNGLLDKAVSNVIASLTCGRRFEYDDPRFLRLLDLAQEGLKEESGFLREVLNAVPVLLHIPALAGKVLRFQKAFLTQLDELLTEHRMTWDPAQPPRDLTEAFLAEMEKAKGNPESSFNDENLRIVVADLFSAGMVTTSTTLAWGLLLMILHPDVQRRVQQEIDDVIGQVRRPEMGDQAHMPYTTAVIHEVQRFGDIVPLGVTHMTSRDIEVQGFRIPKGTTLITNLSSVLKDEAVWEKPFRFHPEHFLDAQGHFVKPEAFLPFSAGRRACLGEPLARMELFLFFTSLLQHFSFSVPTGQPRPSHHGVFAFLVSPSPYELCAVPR
# Sequence of Catechol O-methyltransferase (Homo sapiens) (P21964 whole entry, looked up): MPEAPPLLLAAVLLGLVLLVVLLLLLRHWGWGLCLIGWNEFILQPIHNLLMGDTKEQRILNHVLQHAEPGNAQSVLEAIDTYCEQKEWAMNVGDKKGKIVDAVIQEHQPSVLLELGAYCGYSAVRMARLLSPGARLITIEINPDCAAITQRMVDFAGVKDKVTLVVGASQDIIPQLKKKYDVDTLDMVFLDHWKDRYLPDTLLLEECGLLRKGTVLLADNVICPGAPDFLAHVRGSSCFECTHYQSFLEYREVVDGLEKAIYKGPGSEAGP
# Sequence of Cytochrome P450 2C9 (Homo sapiens) (P11712 whole entry, looked up): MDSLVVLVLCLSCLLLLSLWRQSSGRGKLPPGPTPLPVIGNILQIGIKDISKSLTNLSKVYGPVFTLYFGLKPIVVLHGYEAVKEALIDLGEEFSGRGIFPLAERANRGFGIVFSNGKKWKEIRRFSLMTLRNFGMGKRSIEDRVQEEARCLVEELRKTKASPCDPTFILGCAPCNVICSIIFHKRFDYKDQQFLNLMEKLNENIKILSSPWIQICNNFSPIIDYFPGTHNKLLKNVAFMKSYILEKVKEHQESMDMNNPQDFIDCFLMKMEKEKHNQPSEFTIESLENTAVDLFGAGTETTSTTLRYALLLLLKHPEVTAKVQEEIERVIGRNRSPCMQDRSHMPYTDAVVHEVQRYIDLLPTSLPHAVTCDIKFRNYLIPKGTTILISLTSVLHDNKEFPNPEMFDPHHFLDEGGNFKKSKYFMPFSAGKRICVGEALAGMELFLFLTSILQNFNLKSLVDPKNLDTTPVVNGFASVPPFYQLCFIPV
# Sequence of Phenylethanolamine N-methyltransferase (Homo sapiens) (P11086 whole entry, looked up): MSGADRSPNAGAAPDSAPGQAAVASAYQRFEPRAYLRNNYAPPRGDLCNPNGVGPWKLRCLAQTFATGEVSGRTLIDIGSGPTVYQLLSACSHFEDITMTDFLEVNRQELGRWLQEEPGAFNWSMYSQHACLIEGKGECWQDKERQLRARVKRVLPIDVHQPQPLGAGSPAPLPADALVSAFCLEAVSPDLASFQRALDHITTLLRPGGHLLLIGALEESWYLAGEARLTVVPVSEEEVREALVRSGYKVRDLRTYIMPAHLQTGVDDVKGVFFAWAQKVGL
# Sequence of Nicotinamide N-methyltransferase (Homo sapiens) (P40261 whole entry, looked up): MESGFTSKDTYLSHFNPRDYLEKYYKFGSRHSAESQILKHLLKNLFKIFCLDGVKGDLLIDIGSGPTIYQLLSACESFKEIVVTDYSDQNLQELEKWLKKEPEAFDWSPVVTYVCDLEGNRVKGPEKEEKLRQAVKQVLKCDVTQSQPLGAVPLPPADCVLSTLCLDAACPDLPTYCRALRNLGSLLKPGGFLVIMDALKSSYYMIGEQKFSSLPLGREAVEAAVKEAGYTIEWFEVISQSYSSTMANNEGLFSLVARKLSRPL
structure (smiles),measurement,setting,value
CN1CCCCC1Cn1cc(C(=O)c2cc([N+](=O)[O-])ccc2I)c2ccccc21 (stereo not given),Potency,[1],inactive
same,Potency,[2],inactive
same,Potency,[3],inactive
same,Potency,[4],inactive
same,outcome,HaCat [5],inactive
same,outcome,NIH3T3 [6],inactive
same,outcome,HACAT [7],inactive
same,outcome,NIH3T3 [8],inactive
same,Potency,HeLa,inactive
same,Potency,SKOV3,inactive
CC(=O)C1CCC2C3CCC4C[C@@H](O)CCC4(C)C3CCC12C (stereo not given in full),Potency,[2],inactive
same,max response,HaCat [5],-9.42% (inactive)
same,outcome,NIH3T3 [6],inactive
same,outcome,NIH3T3 [8],inactive
same,Potency,HeLa,inactive
CO[C@H]1C[C@H](O[C@H]2CC[C@]3(C=O)[C@H]4CC[C@]5(C)[C@@H](C6=CC(=O)OC6)CC[C@]5(O)[C@@H]4CC[C@]3(O)C2)O[C@H](C)[C@H]1O,Potency,[1],126 nM (active)
same,Potency,[3],39.9 nM (active)
same,Potency,[4],89.3 nM (active)
same,Potency,HaCat [5],356 nM (active)
same,outcome,NIH3T3 [6],inactive
same,outcome,NIH3T3 [8],inactive [at 17.4 µM]
same,Potency,HeLa,141 nM (active)
same,Potency,SKOV3,141 nM (active)
CC1(C)C(=O)N(c2ccc(C#N)c(C(F)(F)F)c2)C(=S)N1c1ccc(C(N)=O)c(F)c1,Potency,[1],inactive
same,Potency,[2],inactive
same,Potency,[9],inactive
same,Potency,[10],19000 nM (active)
same,Potency,[3],inactive
same,Potency,[4],inactive
same,outcome,HaCat [5],inactive
same,max response,NIH3T3 [6],0.467% (inactive)
same,outcome,HACAT [7],inactive
same,Potency,HeLa,inactive
same,Potency,SKOV3,inactive
Oc1ccc2c(c1)C13CCCC[C@H]1[C@@H](C2)N(CC1CCC1)CC3,Potency,[3],23000 nM (active)
same,Potency,[4],23000 nM (active)
same,activity,[11],-7.63%
same,"activity change, negative = inhibition",[12],-6.87%
same,activity,[13],-13.8%
same,activity,[14],-7.17%
same,outcome,HaCat [5],inactive
same,max response,NIH3T3 [6],-7.5% (inactive)
same,outcome,HACAT [7],inactive
same,Potency,HeLa,inactive
CCCCCn1cc(C(=O)c2cccc3ccccc23)c2ccccc21,Potency,[1],inactive
same,Potency,[2],inactive
same,Potency,[9],inactive
same,Potency,[10],1510 nM (active)
same,Potency,[3],inactive
same,Potency,[4],inactive
same,max response,HaCat [5],-4.01% (inactive)
same,max response,NIH3T3 [6],4.48% (inactive)
same,Potency,HeLa,inactive
same,Potency,SKOV3,inactive
COC(=O)C12C(=O)C(C)(O)C(=O)C1(C)C(C)=CC1C3(C=O)CCC(OC(C)=O)C(C)(C)C3CCC12C (stereo not given),Potency,[1],inactive
same,max response,HaCat [5],-17.3% (inactive)
same,max response,NIH3T3 [6],-2.03% (inactive)
same,Potency,HeLa,inactive
same,Potency,SKOV3,inactive
COc1ccc2c(c1)c(CCN(C)C)cn2S(=O)(=O)c1ccccc1,Potency,[2],inactive
same,Potency,[9],1510 nM (active)
same,Potency,[10],15100 nM (active)
same,outcome,HaCat [5],inactive
same,outcome,NIH3T3 [6],inactive
same,outcome,HACAT [7],inactive
same,outcome,NIH3T3 [8],inactive
same,Potency,HeLa,inactive
same,Potency,SKOV3,inactive
Cc1cccc(NC(=O)NC2N=C(c3ccccc3)c3ccccc3N(CC(=O)c3ccccc3C)C2=O)c1 (stereo not given),Potency,[9],inactive
same,outcome,HaCat [5],inactive
same,outcome,NIH3T3 [6],inactive
same,outcome,HACAT [7],inactive
same,outcome,NIH3T3 [8],inactive
same,Potency,HeLa,inactive
same,Potency,SKOV3,inactive
CCC1CN2CCC3(C(=O)Nc4cccc(O)c43)C2CC1/C(=C/OC)C(=O)OC (stereo not given),Potency,[1],inactive
same,Potency,[2],inactive
same,Potency,[3],inactive
same,Potency,[4],inactive
same,outcome,HaCat [5],inactive
same,max response,NIH3T3 [6],4.67% (inactive)
same,outcome,HACAT [7],inactive [at 17.4 µM]
same,Potency,HeLa,inactive
same,Potency,SKOV3,inactive
Clc1ccc([C@]23CNC[C@H]2C3)cc1Cl,Potency,[1],inactive
same,Potency,[2],inactive
same,Potency,[3],inactive
same,Potency,[4],inactive
same,activity,[11],-0.0723%
same,"activity change, negative = inhibition",[12],2.99%
same,activity,[13],-7.01%
same,activity,[14],-90.8%
same,outcome,HaCat [5],inactive
same,max response,NIH3T3 [6],1.31% (inactive)
same,outcome,HACAT [7],inactive
same,Potency,HeLa,inactive
CC1CCCC(O)CCC/C=C/c2cc(O)cc(O)c2C(=O)O1 (stereo not given),Potency,[15],inactive
same,Potency,[4],11300 nM (active)
same,max response,HaCat [5],0.224% (inactive)
same,Potency,NIH3T3 [6],8050 nM (active)
same,Potency,HeLa,inactive
same,Potency,SKOV3,inactive
CCC1CN2CCc3cc(OC)c(OC)cc3C2CC1CC1=NCCc2cc(O)c(OC)cc21 (stereo not given),Potency,[1],inactive
same,Potency,[2],inactive
same,Potency,[3],inactive
same,activity,[11],-74.9%
same,"activity change, negative = inhibition",[12],-9.58% [at 29.8 µM]
same,activity,[13],-6.53%
same,activity,[14],-6.3%
same,outcome,HaCat [5],inactive
same,outcome,HACAT [7],inactive [at 17.4 µM]
same,Potency,HeLa,inactive
same,Potency,SKOV3,inactive
C#CC1(O)CCC2C3CCC4=CC(=O)CCC4=C3C=CC21C (stereo not given),Potency,[1],2910 nM (active)
same,outcome,HaCat [5],inactive
same,outcome,HACAT [7],inactive
same,Potency,SKOV3,inactive
O=C(C[C@@H]1NCCC[C@H]1O)Cn1cnc2ccccc2c1=O,Potency,[1],259 nM (active)
same,Potency,[2],inactive
same,Potency,[3],129 nM (active)
same,Potency,[4],145 nM (active)
same,Potency,HaCat [5],1300 nM (active)
same,Potency,NIH3T3 [6],366 nM (active)
same,Potency,HeLa,1780 nM (active)
CC1=CC2/C=C(\C)CCC(O)C(O)/C=C/C(=O)OC23C(=O)NC(CC(C)C)C3C1C (stereo not given),Potency,[2],inactive
same,Potency,[3],8930 nM (active)
same,outcome,HaCat [5],inactive
same,max response,NIH3T3 [6],-15.3% (inactive)
same,outcome,HACAT [7],inactive [at 17.4 µM]
same,Potency,HeLa,inactive
